Test results reported in PubChem BioAssay (NCATS).
Unmarked numbers belong to inactive results. Results filed as inconclusive are left out. A call without a number means that no potency is given here. Activity calls are given as the source filed them. Unless noted, calls follow the shape of the dose curve; as a rule, active = well fitted curve in the direction sought with a large enough effect; inconclusive = small, poorly fitted or top-dose-only effect, or another doubt; inactive = no such curve, though single readings can be large; an effect the other way counts as inactive or inconclusive.

What was measured:
[1] = Cellular Toxicity (caspase-3) SHSY5Y (AID 657)
How it was run: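 qHTS, SH-SY5Y, 1500 cells/well, 5 h pre-incubation 37 °C; compound 16 h 37 °C; Caspase-Glo 3/7 1 h RT; luminescence. Norm.: DMSO = 0, 10 uM staurosporine = 100%. Hill fit → AC50.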

[2] = Cellular Toxicity (caspase-3) BJ (AID 658); conditions: Potency: caspase-3 activation
How it was run: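 qHTS, BJ fibroblasts, 1000 cells/well; 5 hr preincubation, 16 hr compound, 37 °C; Caspase-Glo 3/7 reagent, 1 hr RT; luminescence. DMSO = 0%, 10 uM staurosporine = 100%. Hill-equation AC50.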

[3] = Cellular Toxicity (caspase-3) MRC-5 (AID 659); conditions: Potency: caspase-3 activation
How it was run: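 MRC-5 fibroblasts, 1500/well; 16 h cpd, 37 °C; Caspase-Glo 3/7, 1 h RT; lumi read. Norm: DMSO = 0%, 10 uM staurosporine = 100%. Hill-fit AC50 from qHTS conc-response.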

[4] = Cellular Toxicity (caspase-3) Mesangial (AID 660); conditions: Potency: caspase-3 activation;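 also: combined caspase 3 and 7 activity read by Caspase-Glo luminescence; cells exposed to compound for 16 h before the caspase read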
How it was run: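 AC50 values come from Hill-equation fits of caspase 3/7 activation, measured as Caspase-Glo luminescence in human glomerular mesangial cells exposed to compound for 16 h at 37 °C; 100% set by 100 uM tamoxifen.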

[5] = Cellular Toxicity (caspase-3) SK-N-SH (AID 661)
How it was run: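 Apoptosis readout in SK-N-SH neuroblastoma: Caspase-Glo 3/7 luminescence following 16 hr treatment in complete culture medium. Normalization used DMSO and 10 uM staurosporine controls.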

[6] = Cellular Toxicity (caspase-3) H-4-II-E (AID 663); conditions: H-4-II-E rat hepatoma, scaled: DMSO 0%, 100 µM tamoxifen 100%; at 92.2 µM (top of the series);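 also: cells exposed to compound for 16 hr before readout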
How it was run: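 H-4-II-E rat hepatoma, 1500 cells/well, 5 hr settle at 37 °C; compound 16 hr, 37 °C, complete medium; Caspase-Glo 3/7, 20 min RT; luminescence. DMSO = 0%, 100 uM tamoxifen = 100%; Hill-equation AC50.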

[7] = Cellular Toxicity (caspase-3) Hek293 (AID 664); conditions: HEK293 caspase-3 activation, DMSO = 0%, 100 µM tamoxifen = 100%; at 92.2 µM (top of the series);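 also: cells exposed to compound for 16 h at 37 °C before readout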
How it was run: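 Apoptosis readout: Caspase-Glo 3/7 signal in human HEK293 cells following 16-hour compound incubation. Responses scaled between DMSO baseline and 100 uM tamoxifen.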

[8] = Cellular Toxicity (caspase-3) N2a (AID 665);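 also: compound exposure lasted 16 h at 37 °C before readout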
How it was run: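 Concentration-response qHTS: compound-induced caspase-3/7 luminescence in N2a cells (16 h, 37 °C), relative to DMSO and 10 uM staurosporine controls; AC50 obtained using the standard Hill equation.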

[9] = Cellular Toxicity (caspase-3) Renal Proximal Tubule (AID 667); conditions: Potency: caspase-3 activation;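 also: cells exposed to compound for 16 hours at 37 °C before detection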
How it was run: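 AC50 derived by standard Hill fit of concentration-response data, normalized between DMSO basal and 10 uM staurosporine as 100% stimulation. Cells: primary rat kidney proximal tubule, 16 h treatment at 37 °C.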

[10] = molecular target: Cytochrome P450 3A4 (Homo sapiens) (UniProt P08684); test: qHTS Assay for Activators of Cytochrome P450 3A4 (AID 885); also: nearly all actives have a fitted effect of over 65% in size
How it was run: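 Activators are scored by enhanced luminescence from CYP3A4 conversion of luciferin-PPXE (25uM, equal to KM) to luciferin, after 60 min at RT with an NADPH-regenerating system.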

[11] = Confirmation and Secondary Assay for Modulators of Hemoglobin Beta Chain Splicing at IVS2 654 locus (AID 910);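 also: HeLa cells stably carrying EGFP split by mutant beta-globin IVS2-654 intron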
How it was run: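 HeLa cells stably expressing EGFP interrupted by β-globin IVS2-654 intron, seeded overnight in Opti-MEM/2% FCS, then treated 2 days at 37 °C. Restored splicing read as total peak GFP intensity per well by laser scanning cytometry (488 nm excitation, 500–520 nm emission); 500 nM antisense PNA as control.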

[12] = Cell Viability - LYMP2-001 (AID 921);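 also: cells exposed to compound for 24 h at 37 °C; nearly all actives have a fitted effect of over 70% in size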; also: potency is read from the fitted curve at half-maximal effect
How it was run: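 Steps: seed 2500 lymphoblastoid cells/well; 5 hr, 37 C; add compound; 24 hr, 37 C; CellTiter-Glo reagent, 30 min room temperature; read luminescence. Concentration-response modeled by Hill equation for AC50.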

[13] = Confirmation and Secondary Assay for Modulators of Hemoglobin Beta Chain Splicing at IVS2 705 locus (AID 930);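 also: HeLa cells stably expressing the EGFP-705 splicing reporter; GFP fluorescence per well restored by corrected splicing of the IVS2-705 intron in EGFP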
How it was run: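 Fluorescence gain (488 nm laser, 500-520 nm PMT) reflects restored correct splicing of a mutant IVS2-705 intron inside EGFP in stably transfected HeLa cells after 2-day compound treatment.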

[14] = molecular target: Guanine nucleotide-binding protein G(i) subunit alpha-1 (Homo sapiens) (UniProt P63096); test: qHTS Assay for Inhibitors of RGS12 GoLoco Motif Activity (Green Fluorophore) (AID 879);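 also: negative values mean loss of peptide binding seen as reduced polarization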
How it was run: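 A drop in FITC polarization marked displacement of the FITC-tagged RGS12 GoLoco peptide (10 nM) from Gαi1 (50 nM). Compounds were incubated 10 min at room temperature in Tris pH 7.5 buffer containing 150 mM NaCl, 0.1 mM GDP and 0.05% NP40; unlabeled peptide titration served as control.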

[15] = qHTS Assay for Identification of Small Molecule Antagonists for NFkB Signaling Pathway (AID 895; active = well fitted inhibition curve with a large enough effect in the signal ratio, with a control signal flat, not every such curve was filed as active; the % refers to the signal ratio; also: potency is read from the fitted curve at half-maximal effect)
How it was run: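 ME-180 NFkB-bla cells (beta-lactamase under NFkB response element), plated overnight, treated with compound then 10 pM TNF alpha (about EC50) for 5 hrs at 37 C. LiveBLAzer FRET read at 460/530 nm emission, 405 nm excitation.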

[16] = qHTS Assay for Identification of Small Molecule Agonists for Thrombopoietin (TPO) Signaling Pathway (AID 917)
How it was run: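 Cell-based luciferase reporter screen. Mouse Ba/F3 line stably expressing human TPO receptor; IL-3 removed overnight before plating. Co-treatment with compound and EC50 TPO (26 pM), 24 hrs at 37 C, then luminescence.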

[17] = molecular target: Cytochrome P450 2D6 (Homo sapiens) (UniProt P10635); test: qHTS Assay for Inhibitors and Substrates of Cytochrome P450 2D6 (AID 891); also: potency is read from the fitted curve at half-maximal effect; nearly all actives have a fitted effect of over 60% in size
How it was run: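 Luminescent read-out of luciferin formed by 5 nM human CYP2D6 demethylating 30 uM Luciferin-ME EGE (Km level) over 60 min at room temperature after NADPH regeneration addition. Data normalized to full inhibition by 1.43 uM quinidine.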

[18] = molecular target: Cytochrome P450 2C9 (Homo sapiens) (UniProt P11712); test: qHTS Assay for Inhibitors and Substrates of Cytochrome P450 2C9 (AID 883); also: nearly all actives have a fitted effect of over 60% in size
How it was run: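 Human CYP2C9 (10nM) with Luciferin-H at 100uM (its KM) in 25mM KPO4; compound preincubated 10 min at 37C, then NADPH regeneration for 60 min at 37C. Luciferin read by luminescence after detection reagent; normalized to 57uM sulphaphenazole as full inhibition.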

[19] = molecular target: Cytochrome P450 2C19 (Homo sapiens) (UniProt P33261); test: qHTS Assay for Inhibitors and Substrates of Cytochrome P450 2C19 (AID 899); also: potency is read from the fitted curve at half-maximal effect; nearly all actives have a fitted effect of over 60% in size
How it was run: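 5 nM human CYP2C19 with 10uM Luciferin-H EGE (at KM) in 50mM KPO4, compound preincubated 10 min at 37C, then NADPH regeneration for 60 min at 37C. Luciferin read by luminescence after detection reagent; normalized to 57uM ketoconazole as full inhibition.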

Sequence of Cytochrome P450 2D6 (Homo sapiens) (P10635 whole entry, looked up): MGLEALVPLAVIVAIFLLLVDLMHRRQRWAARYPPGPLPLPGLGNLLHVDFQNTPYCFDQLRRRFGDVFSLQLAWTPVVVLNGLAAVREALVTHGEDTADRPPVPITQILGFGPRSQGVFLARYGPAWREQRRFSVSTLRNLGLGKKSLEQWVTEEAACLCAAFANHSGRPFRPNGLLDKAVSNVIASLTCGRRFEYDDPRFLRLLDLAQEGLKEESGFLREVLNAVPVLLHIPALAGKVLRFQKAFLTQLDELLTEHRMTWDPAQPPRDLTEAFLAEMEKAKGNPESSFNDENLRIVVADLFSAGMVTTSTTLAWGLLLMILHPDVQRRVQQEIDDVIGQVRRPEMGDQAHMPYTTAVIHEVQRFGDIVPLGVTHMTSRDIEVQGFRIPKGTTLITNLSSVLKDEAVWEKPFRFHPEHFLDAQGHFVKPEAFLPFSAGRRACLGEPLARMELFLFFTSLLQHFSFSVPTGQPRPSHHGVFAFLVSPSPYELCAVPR
Sequence of Cytochrome P450 3A4 (Homo sapiens) (P08684 whole entry, looked up): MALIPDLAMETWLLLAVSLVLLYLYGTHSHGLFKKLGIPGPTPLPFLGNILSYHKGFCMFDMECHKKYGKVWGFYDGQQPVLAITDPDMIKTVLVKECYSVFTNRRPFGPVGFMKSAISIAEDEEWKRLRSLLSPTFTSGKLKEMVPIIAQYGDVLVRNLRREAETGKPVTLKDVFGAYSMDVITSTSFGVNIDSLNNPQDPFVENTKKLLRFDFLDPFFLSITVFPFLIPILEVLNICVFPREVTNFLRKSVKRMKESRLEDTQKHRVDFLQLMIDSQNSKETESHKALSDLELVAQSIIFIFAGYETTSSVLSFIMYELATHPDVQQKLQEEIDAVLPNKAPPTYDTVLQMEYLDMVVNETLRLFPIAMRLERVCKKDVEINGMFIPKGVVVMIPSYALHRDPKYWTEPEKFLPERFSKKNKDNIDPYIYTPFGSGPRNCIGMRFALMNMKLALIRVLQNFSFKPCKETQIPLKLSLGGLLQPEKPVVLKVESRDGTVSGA
Sequence of Guanine nucleotide-binding protein G(i) subunit alpha-1 (Homo sapiens) (P63096 whole entry, looked up): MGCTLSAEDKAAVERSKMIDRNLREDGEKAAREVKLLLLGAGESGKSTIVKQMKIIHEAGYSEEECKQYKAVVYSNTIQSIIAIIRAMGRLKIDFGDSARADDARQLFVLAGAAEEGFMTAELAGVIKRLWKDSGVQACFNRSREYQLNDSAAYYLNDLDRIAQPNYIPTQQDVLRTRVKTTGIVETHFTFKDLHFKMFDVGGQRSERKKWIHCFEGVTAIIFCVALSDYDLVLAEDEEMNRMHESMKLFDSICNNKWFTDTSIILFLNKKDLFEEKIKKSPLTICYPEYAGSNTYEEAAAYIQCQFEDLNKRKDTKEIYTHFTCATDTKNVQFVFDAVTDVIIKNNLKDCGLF
Sequence of Cytochrome P450 2C9 (Homo sapiens) (P11712 whole entry, looked up): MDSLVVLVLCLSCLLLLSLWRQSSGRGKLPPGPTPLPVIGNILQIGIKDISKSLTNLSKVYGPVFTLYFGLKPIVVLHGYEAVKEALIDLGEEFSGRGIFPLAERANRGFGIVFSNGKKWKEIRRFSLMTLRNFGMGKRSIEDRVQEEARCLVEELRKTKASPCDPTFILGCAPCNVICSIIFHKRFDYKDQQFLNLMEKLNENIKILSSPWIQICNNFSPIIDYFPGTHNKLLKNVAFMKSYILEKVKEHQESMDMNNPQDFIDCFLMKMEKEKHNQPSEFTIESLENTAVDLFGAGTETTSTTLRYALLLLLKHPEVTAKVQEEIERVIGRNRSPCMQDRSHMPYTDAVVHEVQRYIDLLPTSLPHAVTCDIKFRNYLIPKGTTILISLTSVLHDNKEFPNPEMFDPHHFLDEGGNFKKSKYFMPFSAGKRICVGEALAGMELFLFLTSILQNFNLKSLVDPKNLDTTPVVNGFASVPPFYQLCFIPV
Sequence of Cytochrome P450 2C19 (Homo sapiens) (P33261 whole entry, looked up): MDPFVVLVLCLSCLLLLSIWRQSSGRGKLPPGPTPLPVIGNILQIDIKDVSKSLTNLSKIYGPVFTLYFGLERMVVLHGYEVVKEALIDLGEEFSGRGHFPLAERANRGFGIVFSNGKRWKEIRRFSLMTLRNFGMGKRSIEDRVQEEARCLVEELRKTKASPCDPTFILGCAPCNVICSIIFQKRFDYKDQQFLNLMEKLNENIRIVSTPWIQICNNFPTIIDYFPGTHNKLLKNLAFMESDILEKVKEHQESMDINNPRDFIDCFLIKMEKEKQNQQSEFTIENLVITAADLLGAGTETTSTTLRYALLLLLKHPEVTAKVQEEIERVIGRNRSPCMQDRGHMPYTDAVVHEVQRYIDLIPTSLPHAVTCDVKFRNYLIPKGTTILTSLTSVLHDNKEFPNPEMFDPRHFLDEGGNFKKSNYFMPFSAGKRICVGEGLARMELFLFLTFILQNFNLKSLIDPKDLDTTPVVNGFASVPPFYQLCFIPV

## NNC(=O)c1ccncc1
[1]
  Potency: inactive
[2]
  Potency: inactive
[3]
  Potency: inactive
[4]
  Potency: inactive
[5]
  Potency: inactive
[6]
  caspase-3 activation: 0.877%
[7]
  caspase-3 activation: 0.113%
[8]
  outcome: inactive
[9]
  Potency: inactive
[10]
  outcome: inactive
[11]
  Potency: inactive
[12]
  Potency: inactive
[13]
  Potency: inactive

## COc1cc([C@@H]2c3cc4c(cc3[C@H](O)[C@H]3COC(=O)[C@H]23)OCO4)cc(OC)c1OC
[10]
  outcome: inactive

## CC[C@H](C)C(=O)O[C@H]1C[C@@H](C)C=C2C=C[C@H](C)[C@H](CC[C@@H]3C[C@@H](O)CC(=O)O3)[C@H]21
[1]
  Potency: inactive
[2]
  Potency: inactive
[3]
  Potency: inactive
[4]
  Potency: inactive
[5]
  Potency: inactive
[6]
  caspase-3 activation: 1.47%
[7]
  caspase-3 activation: -1.73%
[8]
  outcome: inactive
[12]
  Potency: inactive

## Cc1cccc(Nc2ccncc2S(=O)(=O)NC(=O)NC(C)C)c1
[10]
  outcome: inactive
[11]
  Potency: inactive
[13]
  Potency: inactive

## Cc1cc(NS(=O)(=O)c2ccc(N)cc2)no1
[1]
  Potency: inactive
[2]
  Potency: inactive
[3]
  Potency: inactive
[4]
  Potency: inactive
[5]
  Potency: inactive
[6]
  caspase-3 activation: 0.0786%
[7]
  caspase-3 activation: 1.7%
[8]
  outcome: inactive
[9]
  Potency: inactive
[11]
  Potency: inactive
[12]
  Potency: inactive
[13]
  Potency: inactive

## NC(N)=NC(N)=NCCc1ccccc1
[1]
  Potency: inactive
[2]
  Potency: inactive
[3]
  Potency: inactive
[4]
  Potency: inactive
[5]
  Potency: inactive
[6]
  caspase-3 activation: 0.291%
[7]
  caspase-3 activation: -0.745%
[8]
  outcome: inactive
[9]
  Potency: inactive
[12]
  Potency: inactive

## COc1cc2ncnc(Nc3cccc(Cl)c3)c2cc1OC
[14]
  outcome: inactive
[15]
  Potency: 15.8 µM (active)
[16]
  outcome: inactive

## Cc1ccnc2c1NC(=O)c1cccnc1N2C1CC1
[1]
  Potency: inactive
[2]
  Potency: inactive
[3]
  Potency: inactive
[4]
  Potency: inactive
[5]
  Potency: inactive
[6]
  caspase-3 activation: 0.892%
[7]
  caspase-3 activation: -0.521%
[8]
  outcome: inactive
[9]
  Potency: inactive
[12]
  Potency: inactive

## CCCCS(=N)(=O)CCC(N)C(=O)O (stereo not drawn)
[10]
  outcome: inactive
[11]
  Potency: inactive
[13]
  Potency: inactive

## CC(=O)Oc1ccccc1C(=O)Nc1ncc([N+](=O)[O-])s1
[1]
  Potency: inactive
[2]
  Potency: inactive
[3]
  Potency: inactive
[4]
  Potency: inactive
[5]
  Potency: inactive
[6]
  caspase-3 activation: -3.94%
[7]
  caspase-3 activation: -8.75%
[8]
  outcome: inactive

## N[C@@H](Cc1ccc(O)c(O)c1)C(=O)O
[14]
  outcome: inactive
[15]
  Potency: inactive
[16]
  outcome: inactive

## COc1ccc2cc3[n+](cc2c1OC)CCc1cc2c(cc1-3)OCO2
[1]
  Potency: inactive
[2]
  Potency: inactive
[3]
  Potency: inactive
[4]
  Potency: inactive
[5]
  Potency: inactive
[6]
  caspase-3 activation: 0.864%
[7]
  caspase-3 activation: 4.12%
[8]
  outcome: inactive
[9]
  Potency: inactive
[10]
  outcome: inactive
[17]
  Potency: 2.51 µM (active)
[11]
  Potency: inactive
[12]
  Potency: 39.8 µM (active)
[13]
  Potency: inactive

## C[C@]12C=CC(=O)C=C1CC[C@@H]1[C@@H]2C(=O)C[C@@]2(C)[C@H]1CC[C@]2(O)C(=O)CO
[1]
  Potency: inactive
[2]
  Potency: inactive
[3]
  Potency: inactive
[4]
  Potency: inactive
[5]
  Potency: inactive
[6]
  caspase-3 activation: 0.264%
[7]
  caspase-3 activation: -0.65%
[8]
  outcome: inactive
[9]
  Potency: inactive
[12]
  Potency: inactive

## CCOC(=O)c1ccc(OC(=O)CCCCCN=C(N)N)cc1
[18]
  outcome: inactive
[17]
  Potency: 0.316 µM (active)

## C1CCC(C(CC2CCCCN2)C2CCCCC2)CC1 (stereo not drawn)
[10]
  outcome: inactive
[11]
  Potency: inactive
[13]
  Potency: inactive

## O=C(O)c1cc(=O)[nH]c(=O)[nH]1
[1]
  Potency: inactive
[2]
  Potency: inactive
[3]
  Potency: inactive
[4]
  Potency: inactive
[5]
  Potency: inactive
[6]
  caspase-3 activation: 0.389%
[7]
  caspase-3 activation: -0.467%
[8]
  outcome: inactive
[9]
  Potency: inactive
[12]
  Potency: inactive

## CC1=CC(=O)c2ccccc2C1=O
[10]
  outcome: inactive
[17]
  Potency: 7.94 µM (active)
[19]
  Potency: 2.51 µM (active)
[11]
  Potency: inactive
[13]
  Potency: inactive

## CCc1cc(C(N)=S)ccn1
[1]
  Potency: inactive
[2]
  Potency: inactive
[3]
  Potency: inactive
[4]
  Potency: inactive
[5]
  Potency: inactive
[6]
  caspase-3 activation: -1.43%
[7]
  caspase-3 activation: -3.96%
[8]
  outcome: inactive
[9]
  Potency: inactive
[11]
  Potency: inactive
[12]
  Potency: inactive
[13]
  Potency: inactive

## CC1=NN(c2ccccc2)C(=O)C1
[1]
  Potency: inactive
[2]
  Potency: inactive
[3]
  Potency: inactive
[4]
  Potency: inactive
[5]
  Potency: inactive
[6]
  caspase-3 activation: -1.22%
[7]
  caspase-3 activation: 1.55%
[8]
  outcome: inactive
[9]
  Potency: inactive
[10]
  outcome: inactive
[11]
  Potency: inactive
[12]
  Potency: inactive
[13]
  Potency: inactive

## O=C(N[C@H](CO)[C@H](O)c1ccc([N+](=O)[O-])cc1)C(Cl)Cl
[1]
  Potency: inactive
[2]
  Potency: inactive
[3]
  Potency: inactive
[4]
  Potency: inactive
[5]
  Potency: inactive
[6]
  caspase-3 activation: 0.675%
[7]
  caspase-3 activation: 1.63%
[8]
  outcome: inactive
[9]
  Potency: inactive
[12]
  Potency: inactive

## Cc1ncc([N+](=O)[O-])n1CCO
[1]
  Potency: inactive
[2]
  Potency: inactive
[3]
  Potency: inactive
[4]
  Potency: inactive
[5]
  Potency: inactive
[6]
  caspase-3 activation: 0.0502%
[7]
  caspase-3 activation: -0.402%
[8]
  outcome: inactive
[9]
  Potency: inactive
[11]
  Potency: inactive
[12]
  Potency: inactive
[13]
  Potency: inactive

## CC(C)(C)NC(=O)[C@H]1CC[C@H]2[C@@H]3CC[C@H]4NC(=O)C=C[C@]4(C)[C@H]3CC[C@]12C
[14]
  outcome: inactive

## Cc1ccc(S(=O)(=O)N[C@@H](Cc2ccccc2)C(=O)CCl)cc1
[14]
  outcome: inactive
